Compounds with a hit are over-represented: about 18% of the library has one in this group of screens.
CtBP-E1A blk = qHTS Assay for Inhibitors of the CtBP/E1A Interaction | AID 651724, 2012 | 340,000 tested, 0.49% active | AlphaScreen GST-E1A/His-CtBP binding, 1536-well; active compounds read low | activity change, % (test concentration not listed) | CtBP / adenovirus E1A interaction (AlphaScreen); in the data active = activity change below about -65%; inconclusive = mostly about -30% to -63%
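In 5 uL wells, 23 nL compound meets equimolar GST-E1A and His-CtBP (5X stock 125 nM each) for 2 h, 37 °C. Beads (5X, 50 ug/mL) then 1 h, 37 °C, dark.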
TDP1 block = qHTS Assay for Inhibitors of Tyrosyl-DNA Phosphodiesterase (TDP1). 350,000 tested, 0.28% active. Tyrosyl-DNA phosphodiesterase 1 (Homo sapiens), Q9NUW8. recombinant TDP1, AlphaScreen DNA substrate cleavage. Potency, µM (top dose mostly 130 µM), inactives show at the highest dose activity change, negative = inhibition, most hits filed as inhibitors; also: potency is read from the fitted curve at half-maximal effect; nearly all actives have a fitted effect of over 40% in size
Target sequence (Q9NUW8 whole entry, looked up): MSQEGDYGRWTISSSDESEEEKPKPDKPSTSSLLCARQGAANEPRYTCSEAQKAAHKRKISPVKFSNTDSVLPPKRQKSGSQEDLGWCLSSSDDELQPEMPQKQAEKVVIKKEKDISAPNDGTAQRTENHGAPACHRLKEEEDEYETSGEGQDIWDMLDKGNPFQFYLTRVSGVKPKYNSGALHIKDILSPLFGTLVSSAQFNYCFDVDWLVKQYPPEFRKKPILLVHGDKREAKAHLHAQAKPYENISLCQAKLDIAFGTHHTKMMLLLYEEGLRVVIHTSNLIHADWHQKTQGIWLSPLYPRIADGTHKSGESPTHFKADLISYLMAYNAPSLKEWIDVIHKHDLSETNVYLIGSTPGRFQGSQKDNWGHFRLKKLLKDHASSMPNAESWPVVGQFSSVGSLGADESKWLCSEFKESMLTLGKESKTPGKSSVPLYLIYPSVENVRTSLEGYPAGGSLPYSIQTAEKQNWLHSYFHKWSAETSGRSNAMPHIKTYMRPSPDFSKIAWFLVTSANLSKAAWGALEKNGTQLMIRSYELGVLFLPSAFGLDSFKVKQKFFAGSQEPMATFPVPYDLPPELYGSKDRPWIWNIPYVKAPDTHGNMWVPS
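E. coli-derived human Tdp1, 1 nM final. Cpd preinc 15 min RT; substrate 15 nM final, 5 min RT; AS bead mix 10 ug/ml final, 10 min RT. Signal loss = tyrosine-FITC cleavage. No-enzyme wells = max signal.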
IL1B secr inh = qHTS for Inhibitors of Inflammasome Signaling: IL-1-beta AlphaLISA Primary Screen; THP-1 LPS/ATP IL-1B secretion, AlphaLISA, 16 h; active compounds read low; activity change, % at 57.5 µM; 360,000 tested, 4.7% active; AID 743279, 2014; in the data active = activity change below about -50%; inconclusive = mostly about -30% to -49%
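THP-1 cells pretreated 1 hr with compounds (up to 57.5 uM final), then stimulated with LPS (250 ng/mL final) plus ATP (1.25 mM final); secreted IL-1B measured by AlphaLISA after 16 hr, decreased signal indicating inhibition.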
DT40 TDP1 no CPT = qHTS for Inhibitors of human tyrosyl-DNA phosphodiesterase 1 (TDP1): qHTS in cells in absence of CPT; DT40 Tdp1-/- hTDP1 cells, no CPT, ATP luminescence, 48 h; Potency, µM (top dose mostly 46.2 µM), without a hit: top-dose activity change, negative = growth inhibition, actives largely listed as inhibitors; 420,000 tested, 15% active; also: potency is read from the fitted curve at half-maximal effect; nearly all actives have a fitted effect of over 55% in size
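Seeded 400 DT40-hTDP1 cells/well (vehicle DMSO, no 20 nM CPT); pinned compounds; ≥48 hr at 37 °C; CellTiter-Glo luminescence as viability measure.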
DT40 TDP1 CPT = qHTS for Inhibitors of human tyrosyl-DNA phosphodiesterase 1 (TDP1): qHTS in cells in presence of CPT. 420,000 tested, 12% active. chicken DT40 Tdp1-/-;hTDP1 cells + 20 nM CPT, ATP luminescence, 48 h. AID 686979, 2013. Potency, µM (doses to about 46.2 µM), inactives show at the highest dose activity change, negative = growth inhibition, usual class: inhibitors; also: potency is read from the fitted curve at half-maximal effect; nearly all actives have a fitted effect of over 55% in size
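Chicken DT40 Tdp1-/- cells complemented with human TDP1, 400 cells/well, exposed to compounds plus 20 nM camptothecin for at least 48 h at 37 C; viability read as ATP content by CellTiter-Glo luminescence.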
Six1-Eya2 inh = qHTS Assay for Inhibitors of the Six1/Eya2 Interaction | Homeobox protein SIX1 (Homo sapiens) + Protein phosphatase EYA2 (Homo sapiens), … | AlphaScreen GST-Six1/His-Eya2 binding, biochemical; active compounds read low | activity change, % (concentration not given with the values) | 360,000 tested, 0.56% active | AID 651725, 2012; in the data active = activity change below about -65%; inconclusive = mostly about -30% to -63%
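Six1/Eya2 binding was read as AlphaScreen signal after compounds were pinned into GST-Six1 plus His-tagged Eya2 (5X stock 250/500 nM) in pH 8.0 Tris/NaCl/TCEP buffer, beads added, then incubated 1 h, 37 C, dark.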
Active calls of the source: *; [ ] = another dose, or the depositor's remark. Unless noted, calls follow the shape of the dose curve; as a rule, active = well fitted curve in the direction sought with a large enough effect; inconclusive = small, poorly fitted or top-dose-only effect, or another doubt; inactive = no such curve, though single readings can be large; an effect the other way counts as inactive or inconclusive. % is scaled to controls: 0 for no effect and ±100 for the full control effect.

What do the screens show for `COCCN(CC(=O)Nc1cccc(C)c1C)C(=O)c1cc2ccccc2cc1OC`?
CtBP-E1A blk: -7.0; TDP1 block: -0.2%[56.1 µM]; IL1B secr inh: -6.0; DT40 TDP1 no CPT: inconclusive; DT40 TDP1 CPT: inconclusive; Six1-Eya2 inh: 5.4

How did C[C@@H]1CCCCO[C@H](CN(C)C(=O)Nc2cccc3ccccc23)[C@@H](C)CN([C@H](C)CO)C(=O)c2cc(N(C)C)ccc2O1 do in these assays?
CtBP-E1A blk: 1.8; IL1B secr inh: 5.9; DT40 TDP1 no CPT: 9.2µM*; DT40 TDP1 CPT: 14.6µM*; Six1-Eya2 inh: -2.0

How did Cc1cc(C(=O)CSc2nnc(-c3cccs3)n2Cc2ccccc2)c(C)n1C do in these assays?
CtBP-E1A blk: -20.4; TDP1 block: 10.4%; IL1B secr inh: inconclusive; DT40 TDP1 no CPT: inconclusive; DT40 TDP1 CPT: inconclusive; Six1-Eya2 inh: -24.8

Results for CCOC(=O)c1cccc(NC(=O)C2CCN(S(=O)(=O)c3c(C)noc3/C=C/c3ccc(C)cc3)CC2)c1 ?
TDP1 block: 4.1%; DT40 TDP1 no CPT: 11.6µM*; DT40 TDP1 CPT: 20.6µM*

Results for CC(O)C(NC(=O)OCc1ccccc1)C(=O)NCC(=O)NCC(=O)OCc1ccccc1 (stereo not drawn) ?
CtBP-E1A blk: 2.1; IL1B secr inh: 6.4; DT40 TDP1 no CPT: -26.1%; DT40 TDP1 CPT: -25.0%; Six1-Eya2 inh: 9.9

How did CCC(C)NC(=O)CNC(=O)c1nn(-c2ccc(OC)c(Cl)c2)c(=O)c2ccccc12 (stereo not drawn) do in these assays?
IL1B secr inh: 1.2; DT40 TDP1 no CPT: inconclusive; DT40 TDP1 CPT: -4.5%; Six1-Eya2 inh: 0.2

How did CC(C)CC(COCc1ccc(F)cc1)N1CCN(C(=O)c2cccc(C(F)(F)F)c2)CCC1=O (stereo not drawn) do in these assays?
TDP1 block: 2.7%; IL1B secr inh: -9.3; DT40 TDP1 no CPT: inconclusive; DT40 TDP1 CPT: inconclusive; Six1-Eya2 inh: -1.4

Results for CC(=O)O[C@@]1(C(C)=O)CCC2C3C=C(Cl)C4=CC(=O)C5CC5[C@@]4(C)C3CC[C@]21C (stereo partly drawn) ?
TDP1 block: -5.3%; DT40 TDP1 no CPT: 20.6µM*; DT40 TDP1 CPT: 20.6µM*

Results for Cc1cc2[nH]c3ccccc3c2cn1 ?
CtBP-E1A blk: -7.5; TDP1 block: 2.8%; IL1B secr inh: -6.3; DT40 TDP1 no CPT: inconclusive; DT40 TDP1 CPT: 1.3%; Six1-Eya2 inh: 1.6

Results for N#C/C(=C\c1c[nH]c2ccccc12)c1nnc2n1CCCCC2 ?
CtBP-E1A blk: -0.1; TDP1 block: 4.2%; IL1B secr inh: inconclusive; DT40 TDP1 no CPT: inconclusive; DT40 TDP1 CPT: -7.8%; Six1-Eya2 inh: -7.8

Results for C#CCSc1nnnn1-c1ccc(Br)c(C)c1 ?
CtBP-E1A blk: -18.6; TDP1 block: 2.6%; IL1B secr inh: 18.7; DT40 TDP1 no CPT: 0.1%; DT40 TDP1 CPT: 12.3%; Six1-Eya2 inh: 2.1

What do the screens show for `Cc1nc(NCCO)c2nc(-c3ccccc3)n(CCN(C)C)c2n1`?
TDP1 block: -1.5%

How did COc1ccc(NC(=O)C2Cc3c(-c4ccc(Cl)cc4)ccnc3O2)cc1OC (stereo not drawn) do in these assays?
CtBP-E1A blk: -2.7; IL1B secr inh: -16.3; DT40 TDP1 no CPT: 18.4µM*; DT40 TDP1 CPT: inconclusive; Six1-Eya2 inh: -4.5

What do the screens show for `Cc1c(CC(=O)NCC(=O)O)c(=O)oc2cc3oc4c(c3cc12)CCCC4`?
CtBP-E1A blk: -10.4; IL1B secr inh: -9.8; DT40 TDP1 no CPT: -6.0%; DT40 TDP1 CPT: -1.4%; Six1-Eya2 inh: -2.1

What do the screens show for `O=[N+]([O-])c1ccc(-c2c(-c3ccccc3)ncc3cc(F)ccc23)cc1`?
CtBP-E1A blk: inconclusive; TDP1 block: 4.7%; IL1B secr inh: 22.8; DT40 TDP1 no CPT: 18.4µM*; DT40 TDP1 CPT: 14.6µM*; Six1-Eya2 inh: -19.5

Results for CN(C)C(=O)c1ccc(SC(=S)NCc2ccccc2)cc1 ?
CtBP-E1A blk: 1.2; IL1B secr inh: inconclusive; DT40 TDP1 no CPT: 5.8µM*; DT40 TDP1 CPT: 5.8µM*; Six1-Eya2 inh: 1.5

Results for CN(CC(=O)NC(=O)NCc1ccccc1)Cc1ccc(Cl)cc1 ?
CtBP-E1A blk: -13.1; TDP1 block: 5.7%; IL1B secr inh: inconclusive; DT40 TDP1 no CPT: -24.2%; DT40 TDP1 CPT: -2.1%; Six1-Eya2 inh: 2.8

Results for CCCCN(Cc1ccccc1)S(=O)(=O)c1cc(Br)cc2c1N(C(=O)C1CC1)CC2 ?
TDP1 block: 5.9%; DT40 TDP1 no CPT: 9.2µM*; DT40 TDP1 CPT: 9.2µM*

What do the screens show for `COc1ccc(S(=O)(=O)NCc2ccccn2)cc1Cl`?
CtBP-E1A blk: 4.5; TDP1 block: 7.2%; IL1B secr inh: -12.2; DT40 TDP1 no CPT: -9.1%; DT40 TDP1 CPT: -9.3%; Six1-Eya2 inh: -1.3

What do the screens show for `CC(C)CN(C(=O)c1cccc(S(=O)(=O)N2CCN(c3ccc(F)cc3)CC2)c1)C1CCS(=O)(=O)C1` (stereo not drawn)?
CtBP-E1A blk: 8.9; TDP1 block: -10.3%; IL1B secr inh: -1.4; DT40 TDP1 no CPT: inconclusive; DT40 TDP1 CPT: inconclusive; Six1-Eya2 inh: -5.7

What do the screens show for `CCc1ccc(N=C2NC(=O)/C(=C/c3cc(OC)c(OC)c(OC)c3)S2)cc1`?
CtBP-E1A blk: 11.1; IL1B secr inh: -3.1; DT40 TDP1 no CPT: inconclusive; DT40 TDP1 CPT: inconclusive; Six1-Eya2 inh: -7.9

Results for Cc1sc2nc(SCC(=O)NCCOCCO)nc(N)c2c1C ?
CtBP-E1A blk: 5.5; TDP1 block: 0.0%; IL1B secr inh: -7.4; DT40 TDP1 no CPT: -16.3%; DT40 TDP1 CPT: -1.6%; Six1-Eya2 inh: 1.9

What do the screens show for `Cc1nc([N+](=O)[O-])c(Sc2nc3ccccc3[nH]2)n1Cc1ccccc1`?
CtBP-E1A blk: 2.2; TDP1 block: 0.0%; IL1B secr inh: -105.3*; DT40 TDP1 no CPT: 11.6µM*; DT40 TDP1 CPT: 8.2µM*; Six1-Eya2 inh: 1.2
